# Source: PubChem BioAssay (NCI)
# The panel holds about 83,000 compounds, 20% with a hit somewhere; the sample as a whole holds those more often.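 Note: values are percent growth. 100 is the growth of untreated cells, values between 100 and 0 indicate rising inhibition; between -100 and 0 indicates cell death.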 A number with no mark means an inactive call. The source made the active and inactive calls. Rule for the calls: active = growth percent below 10; inactive = the rest.
# System: SK-MEL-5 melanoma
# Test: NCI-60 one-dose screen, 48 h (100 = growth as untreated, 0 = no growth, -100 = all killed)
# Conditions: 10 µM unless noted
row,Compound,growth
1,COc1cc(-c2nnc(-c3nc(-c4cc(OC)c(OC)c(OC)c4)n4ccccc34)o2)ccc1N,56.1%
2,O=C(Nc1ccc2c(c1)C(=O)c1ccccc1-2)c1ccccc1,97.9%
3,COc1ccc(CNC(=O)c2c(C)n([O-])c3ccc(OC)cc3[n+]2=O)cc1,95%
4,N#CC(C#N)C(C#N)C#N,103%
5,CC[N+](CCCCCCCCCC[N+](CC)(c1ccccn1)c1ccccn1)(c1ccccn1)c1ccccn1,-72.4% (active)
6,CCCCCCCSc1ncnc2[nH]ncc12,92.4%
7,CC(C)N(Cc1ccccc1)c1c(S)ssc1=S,-75.9% (active)
8,O=C(NCCNC(=O)Oc1cccc2ccccc12)Oc1cccc2ccccc12,85.9%
9,CC(C)N(Cc1ccccc1)c1c(Cl)ssc1=O,104%
10,COc1cnc2c(c1)C(=O)c1c-2n(CCCN2CCCC2)c(=O)c2cc(F)ccc12,-95.9% (active)
11,CSc1nc(-c2ccc(O)cc2O)c2c(=O)[nH]c(Nc3ccc(S(=O)(=O)Nc4nc(C)cc(C)n4)cc3)nc2n1,109%
12,c1ccc(COc2ccc(Nc3ncnc4c3cnn4-c3ccccc3)cc2)cc1,94.3%
13,O=C1/C(=C/c2ccc(F)cc2)Cc2ccccc21,99.9%
14,CC[n+]1c(/C=C/c2ccc(N3CCCC3)cc2)cccc1/C=C/c1ccc(N2CCCC2)cc1,-87.6% (active)
15,ICCC(c1ccccc1)(c1ccccc1)c1ccccc1,-49.5% (active)
16,O=C(CSc1nnc(-c2cc(-c3ccccc3)nc3ccccc23)o1)c1ccc(Br)cc1,103%
17,O=c1[nH]c(SCc2ccccc2)nc2nc(Nc3ccc(NC(=S)Nc4ccccc4)cc3)nc(-c3ccc(O)cc3O)c12,101%
18,Cc1cc(Cl)ccc1Nc1nc(C(F)(F)F)ccc1C(=O)N/N=C/c1ccc(Cl)cc1,-13.8% (active)
19,Cc1sc2nc3c4ccccc4c(NCCCN(C)C)nn3c(=O)c2c1C,9.72% (active)

row,Compound,growth
1,C[C@H](C(=O)N[C@@H](Cc1ccc(-c2ccccc2)cc1)C(=O)NC1CC(C)(C)NC(C)(C)C1)c1ccc(-c2ccccc2)c(F)c1,-93.1% (active)
2,Cc1csc(C#Cc2cncc(O)c2)n1,82.6%
3,CN[C@@H]1C(OC2[C@H](O[C@H]3[C@H](O)[C@@H](O)[C@H](N=C(N)N)[C@@H](O)[C@@H]3N=C(N)N)OC(C)[C@]2(O)CO)OC(CO)C(O)C1O (stereo partly drawn),105%
4,COCCOCCOCCOCCOc1ccc2c(c1)C(=O)c1nc3ncccc3c(=O)n1-2,-100% (active)
5,Nc1ccc2c(c1)C(=O)c1cc(Cl)c(Cl)cc1-2,98%
6,COc1ccc2c(c1)C(=Nc1cc(OC)c(OC)c(OC)c1)C(=O)N2,114%
7,CN(C)CCCN=c1cc2c(=O)n(CCCN(C)C)c(=O)c3c(NCCCN(C)C)cc4c(O)n(CCCN(C)C)c(=O)c1c4c3-2,-82.4% (active)
8,COc1ccc(-c2cnc(SCC(=O)Nc3ccc(-c4nc5ccccc5s4)cc3)n2-c2ccc(OC)cc2)cc1,99.4%
9,O=c1[nH]cc(Nc2cc(Cl)c3nonc3c2[N+](=O)[O-])c(=O)[nH]1,105%
10,CCOC(=O)Nc1cc(-c2ccc(C)c(NS(C)(=O)=O)c2)nn2c(C)nnc12,-57.2% (active)
11,NS(=O)(=O)c1cc2c(cc1Cl)NC=NS2(=O)=O,107%
12,COc1ccc2ncccc2c1Cc1c(OC)ccc2ncccc12,60.5%
13,c1ccc(-c2n(Cc3ccc4ccccc4c3)cc[n+]2Cc2ccc3ccccc3c2)cc1,-98.4% (active)
14,Nc1nc(Nc2ccccc2SSc2ccccc2Nc2nc(N)nc(-c3cccc(Cl)c3)n2)nc(-c2cccc(Cl)c2)n1,95.5%
15,CC1CN(CC(O)c2ccc(Br)cc2)CCO1 (stereo not drawn),108%
16,CC[C@@H](C)/C=C(C)/C=C/C(=O)c1c(O)c(-c2ccc(O)cc2)cn(OC2CC(=O)CCC(C)OC(=O)CC2O)c1=O (stereo partly drawn),-22.7% (active)
17,CCCCc1n(Cc2ccc3ccccc3c2)cc[n+]1Cc1ccc2ccccc2c1,-97.8% (active)
18,COc1cc(/C=C2\SC(N3CCCCC3)=NC2=O)ccc1OCCCCCCOc1ccc(/C=C2\SC(N3CCCCC3)=NC2=O)cc1OC,10.3%
19,CCCCCCCCN(CCO)CCCCCCCC,98.5%

# System: UACC-62 melanoma
# Test: as above
# Conditions: 10 µM unless noted
row,Compound,growth
1,COc1cc(-c2nnc(-c3nc(-c4cc(OC)c(OC)c(OC)c4)n4ccccc34)o2)ccc1N,60.9%
2,O=C(Nc1ccc2c(c1)C(=O)c1ccccc1-2)c1ccccc1,90.2%
3,COc1ccc(CNC(=O)c2c(C)n([O-])c3ccc(OC)cc3[n+]2=O)cc1,94.9%
4,N#CC(C#N)C(C#N)C#N,98.6%
5,CC[N+](CCCCCCCCCC[N+](CC)(c1ccccn1)c1ccccn1)(c1ccccn1)c1ccccn1,0.363% (active)
6,CCCCCCCSc1ncnc2[nH]ncc12,76.6%
7,CC(C)N(Cc1ccccc1)c1c(S)ssc1=S,34.1%
8,O=C(NCCNC(=O)Oc1cccc2ccccc12)Oc1cccc2ccccc12,91.1%
9,Cc1[nH]c(=O)[nH]c(=O)c1CCSSCCc1c(C)[nH]c(=O)[nH]c1=O,104%
10,CC(C)N(Cc1ccccc1)c1c(Cl)ssc1=O,93.1%
11,COc1cnc2c(c1)C(=O)c1c-2n(CCCN2CCCC2)c(=O)c2cc(F)ccc12,-27.8% (active)
12,CSc1nc(-c2ccc(O)cc2O)c2c(=O)[nH]c(Nc3ccc(S(=O)(=O)Nc4nc(C)cc(C)n4)cc3)nc2n1,92.7%
13,c1ccc(COc2ccc(Nc3ncnc4c3cnn4-c3ccccc3)cc2)cc1,93.3%
14,O=C1/C(=C/c2ccc(F)cc2)Cc2ccccc21,95.1%
15,CC[n+]1c(/C=C/c2ccc(N3CCCC3)cc2)cccc1/C=C/c1ccc(N2CCCC2)cc1,-86% (active)
16,ICCC(c1ccccc1)(c1ccccc1)c1ccccc1,-35.3% (active)
17,O=C(CSc1nnc(-c2cc(-c3ccccc3)nc3ccccc23)o1)c1ccc(Br)cc1,94.8%
18,O=c1[nH]c(SCc2ccccc2)nc2nc(Nc3ccc(NC(=S)Nc4ccccc4)cc3)nc(-c3ccc(O)cc3O)c12,87.9%
19,Cc1cc(Cl)ccc1Nc1nc(C(F)(F)F)ccc1C(=O)N/N=C/c1ccc(Cl)cc1,-0.152% (active)
20,Cc1sc2nc3c4ccccc4c(NCCCN(C)C)nn3c(=O)c2c1C,44.3%

row,Compound,growth
1,C[C@H](C(=O)N[C@@H](Cc1ccc(-c2ccccc2)cc1)C(=O)NC1CC(C)(C)NC(C)(C)C1)c1ccc(-c2ccccc2)c(F)c1,-43.9% (active)
2,Cc1csc(C#Cc2cncc(O)c2)n1,98.7%
3,CN[C@@H]1C(OC2[C@H](O[C@H]3[C@H](O)[C@@H](O)[C@H](N=C(N)N)[C@@H](O)[C@@H]3N=C(N)N)OC(C)[C@]2(O)CO)OC(CO)C(O)C1O (stereo partly drawn),114%
4,COCCOCCOCCOCCOc1ccc2c(c1)C(=O)c1nc3ncccc3c(=O)n1-2,-97.2% (active)
5,N#CC1c2ccccc2C=CN1C(=O)N(c1ccccc1)c1ccccc1 (stereo not drawn),61.2%
6,Nc1ccc2c(c1)C(=O)c1cc(Cl)c(Cl)cc1-2,77.9%
7,COc1ccc2c(c1)C(=Nc1cc(OC)c(OC)c(OC)c1)C(=O)N2,88.8%
8,CN(C)CCCN=c1cc2c(=O)n(CCCN(C)C)c(=O)c3c(NCCCN(C)C)cc4c(O)n(CCCN(C)C)c(=O)c1c4c3-2,-49.3% (active)
9,COc1ccc(-c2cnc(SCC(=O)Nc3ccc(-c4nc5ccccc5s4)cc3)n2-c2ccc(OC)cc2)cc1,93.2%
10,O=c1[nH]cc(Nc2cc(Cl)c3nonc3c2[N+](=O)[O-])c(=O)[nH]1,94.9%
11,CCOC(=O)Nc1cc(-c2ccc(C)c(NS(C)(=O)=O)c2)nn2c(C)nnc12,12.9%
12,NS(=O)(=O)c1cc2c(cc1Cl)NC=NS2(=O)=O,103%
13,COc1ccc2ncccc2c1Cc1c(OC)ccc2ncccc12,58%
14,c1ccc(-c2n(Cc3ccc4ccccc4c3)cc[n+]2Cc2ccc3ccccc3c2)cc1,-80% (active)
15,Nc1nc(Nc2ccccc2SSc2ccccc2Nc2nc(N)nc(-c3cccc(Cl)c3)n2)nc(-c2cccc(Cl)c2)n1,86.2%
16,CC1CN(CC(O)c2ccc(Br)cc2)CCO1 (stereo not drawn),108%
17,CC[C@@H](C)/C=C(C)/C=C/C(=O)c1c(O)c(-c2ccc(O)cc2)cn(OC2CC(=O)CCC(C)OC(=O)CC2O)c1=O (stereo partly drawn),-13.1% (active)
18,CCCCc1n(Cc2ccc3ccccc3c2)cc[n+]1Cc1ccc2ccccc2c1,-85.9% (active)
19,COc1cc(/C=C2\SC(N3CCCCC3)=NC2=O)ccc1OCCCCCCOc1ccc(/C=C2\SC(N3CCCCC3)=NC2=O)cc1OC,17.6%
20,CCCCCCCCN(CCO)CCCCCCCC,109%
